Hits are enriched below; roughly 3.5% of the tested compounds scored in any of these assays.
TEAD-YAP inh: TEAD-YAP interaction inhibition; HEK-TIYL cells, TEAD-Gal4/YAP UAS-luciferase luminescence; 640,000 tested, 1.4% active; inhibition, % at 9.12 µM; AID 1259422; in the data active means inhibition above about 32%
MITF primary: inhibitors of human MITF; O75030; AlphaScreen MITF homodimerization, bead proximity signal; inhibition, % at 2.6 µM; 650,000 tested, 0.91% active; in the data active means inhibition above about 50%
FBW7 activator: human FBW7 E3 ligase activation, primary screen. Q969H0. AlphaScreen FBW7–phospho-cyclin E peptide binding, activator screen. normalized activity (activation), % at 26.1 µM. 650,000 tested, 0.13% active. AID 1259310; in the data active means normalized activity above about 1.9%;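 further: purified mutant Fbw7 with reduced substrate affinity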
Target sequence (Q969H0 whole entry, looked up): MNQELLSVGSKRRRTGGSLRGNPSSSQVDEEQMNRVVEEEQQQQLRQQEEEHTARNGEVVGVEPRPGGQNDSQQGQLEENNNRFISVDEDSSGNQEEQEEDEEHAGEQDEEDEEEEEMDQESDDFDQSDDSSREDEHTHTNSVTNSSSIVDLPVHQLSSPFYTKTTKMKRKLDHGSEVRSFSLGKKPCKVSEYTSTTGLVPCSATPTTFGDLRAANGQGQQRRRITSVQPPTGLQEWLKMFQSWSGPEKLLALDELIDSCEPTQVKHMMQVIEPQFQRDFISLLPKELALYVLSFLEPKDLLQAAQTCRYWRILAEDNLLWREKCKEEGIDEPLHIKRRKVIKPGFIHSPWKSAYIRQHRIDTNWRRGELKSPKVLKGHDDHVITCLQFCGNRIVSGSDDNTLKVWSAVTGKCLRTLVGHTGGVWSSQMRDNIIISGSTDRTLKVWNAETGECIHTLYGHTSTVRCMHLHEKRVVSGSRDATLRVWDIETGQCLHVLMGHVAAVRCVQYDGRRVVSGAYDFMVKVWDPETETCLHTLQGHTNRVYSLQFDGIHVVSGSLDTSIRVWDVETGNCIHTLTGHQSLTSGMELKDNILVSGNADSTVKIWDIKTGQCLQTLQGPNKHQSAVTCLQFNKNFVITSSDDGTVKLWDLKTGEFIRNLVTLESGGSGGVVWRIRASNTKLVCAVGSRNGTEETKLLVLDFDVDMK
GPR151 activ: activates the human receptor GPR151 | activation, % at 11.2 µM | PathHunter beta-arrestin GPR151 cells, luminescence | Q8TDV0 | 650,000 tested, 1% active | AID 1508602; in the data active means activation above about 4.9%
Each line names hits and unclear results; the compound was inactive in the other large screens.

Cc1nn(C)c(C)c1-c1cc(NCCc2ccc(O)cc2)nc(N)n1	TEAD-YAP inh 37
COc1cccc(/C=c2\sc3nc4ccccc4n3c2=O)c1	TEAD-YAP inh 45
NC(=O)c1sc2nc3cc4c(cc3cc2c1N)OCO4	TEAD-YAP inh 72.7
O=C(Nc1ccc([N+](=O)[O-])cc1Br)c1ccccc1O	TEAD-YAP inh 78.1
Cc1ccc(S(=O)(=O)Nc2c(C)cc(O)c(S(=O)(=O)c3ccc(C)cc3)c2C)cc1	none
O=Cc1c(O)n(-c2ccc(Cl)cc2)c(=O)[nH]c1=O	FBW7 activator 2.5
O=C(NC1CCN(C(=O)Nc2cccc(Cl)c2)CC1)C1CCCCC1	none
COc1cc2nc(Cl)nc(NCc3cccc(C(F)(F)F)c3)c2cc1OC	none
COc1ccc(C(=O)Nc2ccc(C(=O)OCC(=O)c3ccc([N+](=O)[O-])cc3)cc2)cc1	none
COc1cccc(-c2nn(C)c3sc(C(=O)NCCCN4CCCC4=O)cc23)c1	none
N/C(=N\OC(=O)c1ccc(F)cc1)c1ccccn1	TEAD-YAP inh 55.7
CCOC(=O)c1cc(S(=O)(=O)N2CCN(c3ccc(OC)cc3)CC2)cn1C	none
Cc1c(C(=O)OCCOC(C)C)[nH]c2c1C(=O)CC(c1ccco1)C2 (stereo unspecified)	TEAD-YAP inh 60.2
CC1CCN(Cc2nnnn2CCCC(=O)NCCCc2cccnc2)CC1	none
CC1CCCCN1C(=O)CSc1nnc(-c2ccc(O)cc2)o1 (stereo unspecified)	TEAD-YAP inh 49
Cc1ccc(OCC(=O)Nc2ccc(Cl)c(Cl)c2)cc1	none
CC(C)CCNC(=O)CC1Nc2c3ccccc3nc(=S)n2C1=O (stereo unspecified)	none
O=C1Nc2cc(C(=O)O)ccc2S/C1=C/c1cccc(Cl)c1	none
c1ccc(CCNc2ccc3ncc(-c4ccc5c(c4)OCO5)n3n2)nc1	TEAD-YAP inh 48
O=C(O)c1ccccc1C(=O)NC12CC3CC(CC(C3)C1)C2	none
Cc1cc(/C=N/NC(N)=S)c(O)c(/C=N/NC(N)=S)c1	MITF primary 82
COc1ccc(-c2nc3ccccc3c(=O)n2NCc2cccc(OC)c2)cc1	none
O=C1CCCN1CCCNc1nc(NC2CC2)c2ncn(-c3ccsc3)c2n1	TEAD-YAP inh 34
CCCNC(=O)c1ccc(S(=O)(=O)c2ccc(OC)cc2)c([N+](=O)[O-])c1	TEAD-YAP inh 36
N=C(N)c1ccc(N)cc1	none
Cc1cccc(Cn2c(NCc3ccco3)nc3c2c(=O)n(C)c(=O)n3C)c1	TEAD-YAP inh 45.8
CC1(C)CC2CC(C)(CN2S(=O)(=O)c2ccc(C(=O)Nc3cccc(-c4nc5ccccc5[nH]4)c3)cc2)C1 (stereo unspecified)	none
Clc1ccc(-c2nc(Nc3ccc(Cl)c(Cl)c3)sc2-c2ccccc2)cc1	none
COc1ccc(N=Cc2sc3ccccc3c2O)cc1	TEAD-YAP inh 85
COC(=O)C1=CN(Cc2ccc(Cl)cc2)C=C(C(=O)OC)C1c1ccccc1OC(C)C	FBW7 activator 2.1
O=C1NC2(CCN(C(=O)c3csc4c3CCCC4)CC2)Nc2ccccc21	TEAD-YAP inh 40
O=C(N/N=C/c1cc([N+](=O)[O-])ccc1O)c1ccccc1O	MITF primary 87
CN1CCN(c2ncn(-c3ccc(Nc4ncc(F)c(-c5cccc(N6CCOCC6)c5)n4)cc3)n2)CC1	TEAD-YAP inh 61.8
CCN(CC)c1nc(C)nc2sc(C(=O)Nc3cccc(C)n3)c(C)c12	none
O=C(O)c1c(CNCCC2=CCCCC2)c2ccccc2n1Cc1ccccc1	none
CN(c1ncnc(N)c1[N+](=O)[O-])C1CCCCC1	TEAD-YAP inh 54
CCc1ccccc1-n1c(=O)oc2ccc(Cl)cc2c1=O	TEAD-YAP inh 53
Cc1ccc(C)c(S(=O)(=O)Nc2ccc(I)cc2)c1	TEAD-YAP inh 47
Cn1cc(-c2ccc3cnc(Nc4ccc(-n5cnc(N6CCOCC6)n5)cc4)nc3n2)cn1	TEAD-YAP inh 80.2
COc1ccc(C2(C(F)(F)F)NC(=O)C3CCCC2C3=O)cc1 (stereo unspecified)	none
N#C/C(=C\c1cc([N+](=O)[O-])ccc1Cl)c1nn(CCO)c(N)c1C#N	TEAD-YAP inh 67
O=C1Nc2ccc(Cl)cc2C1=Nc1ccc(C(=O)O)cc1	none
COCc1cc(CN2CCN(C)CC2)c(O)c2ncccc12	MITF primary 101
NC(=O)c1ccccc1N=Cc1cccc(Cl)c1Cl	TEAD-YAP inh 54
COc1ccccc1N1CCN(C(=O)c2ncoc2-c2ccccc2C(F)(F)F)CC1	TEAD-YAP inh 51
O=C(/C=C/c1ccccc1)NCc1ccco1	none
O=C(NNc1ncnc2c1cnn2-c1ccc(Cl)cc1)c1cccs1	TEAD-YAP inh 57
O=C(CSc1nnc2scc(-c3ccccc3)n12)N1CCCCCC1	none
O=C(Cn1nc(-c2ccccc2)ccc1=O)NCCCN1CCc2ccccc2C1	none
Cc1ccccc1Cn1cnc2sc3c(c2c1=O)CCCC3	TEAD-YAP inh 51.3
O=[N+]([O-])c1ccc(Sc2nnc(Cc3ccccc3)o2)nc1	TEAD-YAP inh 57
O=C(CN=C1NS(=O)(=O)c2ccccc21)OCc1cc(=O)oc2ccc3ccccc3c12	none
COc1ccc(-c2noc(NCc3ccccc3)n2)cc1OC	none
CC(=O)Oc1ccccc1/C=C/c1nc2ccccc2c(=O)o1	TEAD-YAP inh 59.4
COc1cccc(/C(C)=N/NC(=O)Cc2cccn2C)c1	none
COc1cc(Nc2nc(-c3ccc(C(=O)N4CCN(C)CC4)cc3)nc3c2ncn3C(C)C)cc(OC)c1OC	none
COc1cccc(/C=N/NC(=O)c2ccc(Cl)c(Cl)c2)c1O	none
Cc1ccc(-c2nc3cnccn3c2Nc2ccc(Cl)cc2)o1	none
COc1ccccc1-n1cnnc1SCc1nnc(-c2ccccc2)o1	none
Cc1cc(NCCO)n2c(nc3ccccc32)c1C#N	none
Cc1ccc(Br)c(NS(=O)(=O)c2cccc(C(=O)O)c2)c1	none
CCn1c(=C2C(=O)NC(=O)NC2=O)c2cccc3cccc1c32	MITF primary 61.1
COc1ccccc1C(=O)NC(=S)Nc1ccccc1C(=O)O	none
CC(=O)N(C1=C(N2CCOCC2)C(=O)c2ccccc2C1=O)c1cc(C)cc(C)c1	TEAD-YAP inh 39.3
CCC1=NN2C(=N)/C(=C/c3cc(Cl)c(OCCOc4ccc(C)c(C)c4)c(OC)c3)C(=O)N=C2S1	none
COc1cc(C)ccc1S(=O)(=O)Oc1cccc2ccc(C)nc12	TEAD-YAP inh 37
Cc1cc(C)nc(NS(=O)(=O)c2ccc(N=NN3CCCCCC3)cc2)n1	none
Cc1cc(/C=C2\SC(=Nc3ccccc3)NC2=O)c(C)n1-c1ccccc1	TEAD-YAP inh 53
COc1ccc(Cl)cc1C(=O)N1CCN(c2ccccc2F)CC1	TEAD-YAP inh 34
COc1ccc(C(F)(F)F)cc1N/C=C(\C#N)C(N)=S	none

From PubChem BioAssay
